“And” between values parts separate entries of the source, which are not always exact repeats. Equal values may be shown once. Records with an inconclusive call do not appear. The source made the active and inactive calls. Unless noted, the call rests on the fitted dose curve; in most records, active means well fitted curve in the direction sought with a large enough effect in the repeat runs; inconclusive means weak or mixed curves; inactive means no such curve, though single readings can be large; an effect the other way counts as inactive or inconclusive.
What was measured:
[1] = target: Thyrotropin-releasing hormone receptor (Homo sapiens) (UniProt P34981); assay: qHTS assay to identify small molecule agonists of the thyrotropin-releasing hormone receptor (TRHR) signaling pathway (AID 1346891; calls by dose curve;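 further: HEK293 cells expressing TRHR with calcium dye readout; series mostly up to about 58 µM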)
Method in brief: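 Cells: TRHR-Hek293, seeded and incubated 18 h. Dye loading: 2 h at 37 °C. Compound added from DMSO stock by pin tool. Read-out: kinetic calcium fluorescence over 3 min.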

[2] = Caspase-3/7 induction in HepG2 cells by small molecules, qHTS assay (AID 1346978); further: nearly all actives have a fitted effect of over 15% in size
Method in brief: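 Wild-type HepG2 cells, 2,000/well, settled 5 hr at 37 C and 5% CO2, then compound-treated for 17 hr; caspase-3/7 activity read by luminescent Caspase-Glo 3/7 after 30 min at room temperature.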

[3] = Caspase-3/7 induction in CHO-K1 cells by small molecules, qHTS cell viability counter screen (AID 1346979); further: nearly all actives have a fitted effect of over 35% in size; further: potency means the concentration at half of the fitted maximal effect
Method in brief: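 Cytotoxicity counter screen run in parallel with the caspase-3/7 assay: CHO-K1 cells, 16hr compound treatment at 37C, then CellTiter-Fluor for 1hr before fluorescence reading.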

[4] = Caspase-3/7 induction in CHO-K1 cells by small molecules, qHTS assay (AID 1346980); further: nearly all actives have a fitted effect of over 15% in size
Method in brief: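 Wild-type CHO-K1 cells exposed to compounds for 17hr at 37 C, 5% CO2. Caspase-3/7 activity then measured by Caspase-Glo 3/7 luminescence after 30min at room temperature.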

[5] = target: Nuclear receptor subfamily 1 group I member 2 (Homo sapiens) (UniProt O75469); assay: Human pregnane X receptor (PXR) small molecule agonists, qHTS assay (AID 1346982); further: nearly all actives have a fitted effect of over 35% in size; further: potency means the concentration at half of the fitted maximal effect
Method in brief: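 PXR-Luc HepG2 reporter cells (CYP3A4-driven luciferase) in 5% charcoal-stripped FBS medium, plated 5 h before compound addition, then treated 24 h at 37C. Luciferase read by ONE-Glo luminescence after 30 min at room temperature.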

[6] = target: Acetylcholinesterase (Homo sapiens) (UniProt P22303); assay: Acetylcholinesterase (AChE) small molecule antagonists: colormetric cell-based qHTS assay (AID 1347395; calls by dose curve; further: nearly all actives have a fitted effect of over 30% in size; further: potency means the concentration at half of the fitted maximal effect)
Method in brief: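 Cells (SH-SY5Y, 2,000 per well) are seeded and left overnight at 37 C. Compound is added for 30 min, then DTNB and acetylthiocholine for a further 90 min at 37 C before absorbance-based thiocholine detection.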

[7] = target: Acetylcholinesterase (Homo sapiens) (UniProt P22303); assay: Acetylcholinesterase (AChE) small molecule antagonists: enzyme-based qHTS assay (AID 1347397; calls by dose curve; further: nearly all actives have a fitted effect of over 55% in size; further: potency means the concentration at half of the fitted maximal effect); settings: Potency: AChE enzyme activity inhibition
Method in brief: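 Enzyme inhibition was scored from DTNB-detected thiocholine formed by recombinant human AChE acting on acetylthiocholine. The 30 min compound preincubation and 10 min substrate reaction were both run at room temperature, with DMSO as vehicle control.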

[8] = target: Acetylcholinesterase (Homo sapiens) (UniProt P22303); assay: Acetylcholinesterase (AChE) small molecule antagonists: fluorescence cell-based qHTS assay (AID 1347398; calls by dose curve; further: nearly all actives have a fitted effect of over 50% in size; further: potency means the concentration at half of the fitted maximal effect); settings: Potency: AChE activity
Method in brief: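 Endogenous acetylcholinesterase of SH-SY5Y neuroblastoma cells is measured in situ. After overnight attachment and 30 min compound exposure, cells receive acetylthiocholine and Thiolite Green; fluorescence is read after 40 min at room temperature.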

[9] = target: Acetylcholinesterase (Homo sapiens) (UniProt P22303); assay: Acetylcholinesterase (AChE) small molecule antagonists: enzyme-based qHTS assay with human liver microsomes (AID 1347399; calls by dose curve; further: nearly all actives have a fitted effect of over 60% in size; further: potency means the concentration at half of the fitted maximal effect); settings: Potency: qHTS inhibition
Method in brief: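 Recombinant human AChE (50 mU/mL in the enzyme mix) and human liver microsomes (0.25 mg/mL final) were preincubated with compound and NADPH (0.25 mg/mL final) for 30 min at 37 C. Acetylthiocholine/DTNB was then added; thiocholine was read colorimetrically after 10 min at room temperature.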

[10] = target: Cytochrome P450 2D6 (Homo sapiens) (UniProt P10635); assay: Cytochrome P450 Family 2 Subfamily D Member 6 (CYP2D6) small molecule antagonists: luciferase reporter qHTS assay (AID 1671196); further: nearly all actives have a fitted effect of over 50% in size; further: potency means the concentration at half of the fitted maximal effect
Method in brief: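 Cell-free P450-Glo system: CYP2D6 with proluciferin substrate was pre-incubated with compound for 10 min, then reacted with NADPH regeneration for 1 h at room temperature. Luciferin product was detected after 20 min, and data were reported as relative luminescence units.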

[11] = target: Cytochrome P450 2C19 (Homo sapiens) (UniProt P33261); assay: Cytochrome P450 Family 2 Subfamily C Member 19 (CYP2C19) small molecule antagonists: luciferase reporter qHTS assay (AID 1671197); further: nearly all actives have a fitted effect of over 65% in size; further: potency means the concentration at half of the fitted maximal effect
Method in brief: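 Compounds were tested on CYP2C19 activity via proluciferin conversion to luciferin. The 37C, 1 h reaction followed NADPH addition; detection reagent stopped it.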

[12] = target: Cytochrome P450 1A2 (Homo sapiens) (UniProt P05177); assay: Cytochrome P450 Family 1 Subfamily A Member 2 (CYP1A2) small molecule antagonists: luciferase reporter qHTS assay (AID 1671199); further: nearly all actives have a fitted effect of over 50% in size; further: potency means the concentration at half of the fitted maximal effect
Method in brief: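 P450-Glo CYP1A2 enzyme–proluciferin substrate mix with compound 10 min at room temperature, then NADPH regeneration 1 h at room temperature. Luciferin detection reagent added, luminescence read after 20 min; furafylline positive control.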

[13] = target: Voltage-gated inwardly rectifying potassium channel KCNH2 (Homo sapiens) (UniProt Q12809); assay: Human Ether-a-go-go-Related Gene (hERG) channel small molecule antagonists: fluorescence cell-based qHTS assay (AID 1671200);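 further: hERG-expressing U2OS cells given a thallium stimulus after FluxOR II dye loading; series mostly up to about 77 µM; nearly all actives have a fitted effect of over 50% in size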
Method in brief: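 Fluorescence at 540 nm emission (480 nm excitation) was recorded kinetically for 2 min at 1-second intervals once the thallium-containing stimulus reached cells previously loaded with FluxOR II dye.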

[14] = target: Cytochrome P450 3A4 (Homo sapiens) (UniProt P08684); assay: Cytochrome P450 Family 3 Subfamily A Member 4 (CYP3A4) small molecule antagonists: luciferase reporter qHTS assay (AID 1671201); further: nearly all actives have a fitted effect of over 50% in size; further: potency means the concentration at half of the fitted maximal effect
Method in brief: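 qHTS, 1536-well. CYP3A4 + proluciferin substrate, cpd 10 min RT → NADPH regen 1 h RT → detection reagent 20 min → luminescence (RLU). Ketoconazole positive control.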

[15] = Human pregnane X receptor (PXR) small molecule agonists, qHTS cell viability counter screen (AID 1346977); further: nearly all actives have a fitted effect of over 50% in size
Method in brief: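 Cytotoxicity counter screen run in the same wells as the PXR luciferase assay, using PXR-Luc HepG2 cells in charcoal-stripped serum medium. Viability: CellTiter-Fluor fluorescence after 24hr compound treatment.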

[16] = Caspase-3/7 induction in HepG2 cells by small molecules, qHTS cell viability counter screen (AID 1346981); further: series mostly up to about 92 µM; nearly all actives have a fitted effect of over 30% in size
Method in brief: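 Wild-type HepG2 cells, 2,000/well, settled 5 hr at 37 C, 5% CO2 before compound addition. Viability read by CellTiter-Fluor fluorescence, reagent added after 16 hr compound exposure, then 1 hr at 37C, in the same wells as the caspase read.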

[17] = target: Cytochrome P450 2C9 (Homo sapiens) (UniProt P11712); assay: Cytochrome P450 Family 2 Subfamily C Member 9 (CYP2C9) small molecule antagonists: luciferase reporter qHTS assay (AID 1671198); further: nearly all actives have a fitted effect of over 50% in size; further: potency means the concentration at half of the fitted maximal effect
Method in brief: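 P450-Glo proluciferin substrate with CYP2C9 enzyme; 10 min RT preincubation, then NADPH regeneration 1 h at 37C; luciferin detection reagent 20 min RT, luminescence in relative luminescence units.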

[18] = target: Nuclear receptor subfamily 1 group I member 2 (Rattus norvegicus) (UniProt Q9R1A7); assay: Rat pregnane X receptor (rPXR) activation by small molecules, qHTS assay (AID 1346983); settings: rPXR luciferase reporter cells, One-Glo luminescence, 24 h; max activation: hits give high values; further: nearly all actives have a fitted effect of over 20% in size
Method in brief: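 Cell-based rPXR activation assay: rPXR cells, 2,000 per well, rested 5hr at 37 C, then exposed to compounds in DMSO for 24 hr at 37 C. Luciferase activity read by One-Glo luminescence after 30 min at room temperature.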
On the % scale 0 is the no-effect control and ±100 the full control effect.

Chain of Cytochrome P450 3A4 (Homo sapiens) (P08684 whole entry, looked up): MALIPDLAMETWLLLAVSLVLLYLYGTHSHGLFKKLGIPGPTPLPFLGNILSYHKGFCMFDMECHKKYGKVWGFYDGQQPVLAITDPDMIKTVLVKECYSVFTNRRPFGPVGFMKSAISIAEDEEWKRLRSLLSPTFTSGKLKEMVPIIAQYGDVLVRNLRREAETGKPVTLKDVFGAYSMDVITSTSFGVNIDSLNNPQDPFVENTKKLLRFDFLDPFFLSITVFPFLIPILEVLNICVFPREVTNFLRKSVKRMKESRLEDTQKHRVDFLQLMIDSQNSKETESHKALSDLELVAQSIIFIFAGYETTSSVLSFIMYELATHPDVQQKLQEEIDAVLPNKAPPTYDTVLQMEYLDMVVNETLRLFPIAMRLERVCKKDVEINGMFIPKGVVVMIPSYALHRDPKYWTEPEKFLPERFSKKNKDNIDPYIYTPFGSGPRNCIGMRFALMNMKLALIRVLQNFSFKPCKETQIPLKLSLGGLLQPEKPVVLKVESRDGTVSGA
Chain of Cytochrome P450 1A2 (Homo sapiens) (P05177 whole entry, looked up): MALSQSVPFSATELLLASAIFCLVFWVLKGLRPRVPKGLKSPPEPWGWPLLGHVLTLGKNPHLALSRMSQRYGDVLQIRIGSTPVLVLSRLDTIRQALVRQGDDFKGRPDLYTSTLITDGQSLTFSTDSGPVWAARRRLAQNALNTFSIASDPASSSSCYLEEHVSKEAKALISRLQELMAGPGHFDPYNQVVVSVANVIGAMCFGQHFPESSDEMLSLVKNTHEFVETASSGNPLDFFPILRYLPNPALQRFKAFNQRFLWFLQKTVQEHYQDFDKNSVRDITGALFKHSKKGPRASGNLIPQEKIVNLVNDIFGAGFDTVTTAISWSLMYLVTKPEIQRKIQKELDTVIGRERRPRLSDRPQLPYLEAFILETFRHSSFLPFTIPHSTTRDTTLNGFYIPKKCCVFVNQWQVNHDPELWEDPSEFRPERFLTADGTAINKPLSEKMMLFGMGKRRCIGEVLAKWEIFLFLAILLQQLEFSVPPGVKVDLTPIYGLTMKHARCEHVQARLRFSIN
Chain of Cytochrome P450 2D6 (Homo sapiens) (P10635 whole entry, looked up): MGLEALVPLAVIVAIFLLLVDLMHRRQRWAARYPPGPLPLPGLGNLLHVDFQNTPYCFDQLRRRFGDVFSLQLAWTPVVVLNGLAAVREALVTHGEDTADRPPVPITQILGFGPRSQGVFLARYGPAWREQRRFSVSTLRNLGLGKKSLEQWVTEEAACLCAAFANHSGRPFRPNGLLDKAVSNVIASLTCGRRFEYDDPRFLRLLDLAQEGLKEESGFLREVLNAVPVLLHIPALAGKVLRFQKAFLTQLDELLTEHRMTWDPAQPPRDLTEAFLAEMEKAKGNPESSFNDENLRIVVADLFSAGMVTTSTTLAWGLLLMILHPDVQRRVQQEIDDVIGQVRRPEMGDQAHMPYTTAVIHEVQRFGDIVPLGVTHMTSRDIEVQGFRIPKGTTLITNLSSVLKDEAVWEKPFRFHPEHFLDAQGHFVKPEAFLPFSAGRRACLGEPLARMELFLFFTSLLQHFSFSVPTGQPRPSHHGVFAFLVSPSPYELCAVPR
Chain of Acetylcholinesterase (Homo sapiens) (P22303 whole entry, looked up): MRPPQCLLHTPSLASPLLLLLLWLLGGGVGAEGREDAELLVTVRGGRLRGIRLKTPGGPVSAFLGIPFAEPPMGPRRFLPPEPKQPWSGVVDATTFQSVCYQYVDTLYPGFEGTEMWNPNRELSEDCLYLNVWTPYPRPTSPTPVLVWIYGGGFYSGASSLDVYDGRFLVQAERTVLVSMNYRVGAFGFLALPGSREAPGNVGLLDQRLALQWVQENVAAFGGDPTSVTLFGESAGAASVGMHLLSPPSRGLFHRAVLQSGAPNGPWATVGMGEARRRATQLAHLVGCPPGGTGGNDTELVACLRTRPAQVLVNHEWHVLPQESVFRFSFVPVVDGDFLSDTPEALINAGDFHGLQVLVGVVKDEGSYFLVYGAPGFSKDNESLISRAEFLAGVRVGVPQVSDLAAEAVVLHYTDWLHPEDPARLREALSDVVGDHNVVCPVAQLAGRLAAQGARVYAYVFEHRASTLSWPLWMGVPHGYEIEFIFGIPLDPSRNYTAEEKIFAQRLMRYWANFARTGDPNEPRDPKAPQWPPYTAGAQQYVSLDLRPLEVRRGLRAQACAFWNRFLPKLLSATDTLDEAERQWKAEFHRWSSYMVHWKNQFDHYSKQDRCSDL
Chain of Thyrotropin-releasing hormone receptor (Homo sapiens) (P34981 whole entry, looked up): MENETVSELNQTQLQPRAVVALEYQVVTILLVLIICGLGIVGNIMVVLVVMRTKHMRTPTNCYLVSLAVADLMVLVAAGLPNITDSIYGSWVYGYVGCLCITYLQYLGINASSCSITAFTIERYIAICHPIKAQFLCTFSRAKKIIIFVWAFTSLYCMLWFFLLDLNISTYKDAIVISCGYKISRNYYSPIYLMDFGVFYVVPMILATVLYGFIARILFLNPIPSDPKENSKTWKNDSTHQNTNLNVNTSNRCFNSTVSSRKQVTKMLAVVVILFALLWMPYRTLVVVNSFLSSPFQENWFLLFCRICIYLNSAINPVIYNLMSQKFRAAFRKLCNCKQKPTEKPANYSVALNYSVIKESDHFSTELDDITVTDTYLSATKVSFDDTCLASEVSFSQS
Chain of Cytochrome P450 2C9 (Homo sapiens) (P11712 whole entry, looked up): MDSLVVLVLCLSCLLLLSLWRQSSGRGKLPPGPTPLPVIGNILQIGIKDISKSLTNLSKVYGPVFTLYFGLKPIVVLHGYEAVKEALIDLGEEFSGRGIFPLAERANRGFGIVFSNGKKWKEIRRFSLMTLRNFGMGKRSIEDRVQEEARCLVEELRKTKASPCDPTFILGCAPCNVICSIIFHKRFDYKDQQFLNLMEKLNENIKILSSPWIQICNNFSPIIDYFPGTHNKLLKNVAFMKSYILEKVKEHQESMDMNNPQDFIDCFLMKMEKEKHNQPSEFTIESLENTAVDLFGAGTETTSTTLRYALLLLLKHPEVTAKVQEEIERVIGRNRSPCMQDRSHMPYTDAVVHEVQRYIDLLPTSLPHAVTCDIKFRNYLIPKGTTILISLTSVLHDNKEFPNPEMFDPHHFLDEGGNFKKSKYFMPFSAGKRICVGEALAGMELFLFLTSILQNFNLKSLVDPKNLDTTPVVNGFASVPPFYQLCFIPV
Chain of Voltage-gated inwardly rectifying potassium channel KCNH2 (Homo sapiens) (Q12809 whole entry, looked up): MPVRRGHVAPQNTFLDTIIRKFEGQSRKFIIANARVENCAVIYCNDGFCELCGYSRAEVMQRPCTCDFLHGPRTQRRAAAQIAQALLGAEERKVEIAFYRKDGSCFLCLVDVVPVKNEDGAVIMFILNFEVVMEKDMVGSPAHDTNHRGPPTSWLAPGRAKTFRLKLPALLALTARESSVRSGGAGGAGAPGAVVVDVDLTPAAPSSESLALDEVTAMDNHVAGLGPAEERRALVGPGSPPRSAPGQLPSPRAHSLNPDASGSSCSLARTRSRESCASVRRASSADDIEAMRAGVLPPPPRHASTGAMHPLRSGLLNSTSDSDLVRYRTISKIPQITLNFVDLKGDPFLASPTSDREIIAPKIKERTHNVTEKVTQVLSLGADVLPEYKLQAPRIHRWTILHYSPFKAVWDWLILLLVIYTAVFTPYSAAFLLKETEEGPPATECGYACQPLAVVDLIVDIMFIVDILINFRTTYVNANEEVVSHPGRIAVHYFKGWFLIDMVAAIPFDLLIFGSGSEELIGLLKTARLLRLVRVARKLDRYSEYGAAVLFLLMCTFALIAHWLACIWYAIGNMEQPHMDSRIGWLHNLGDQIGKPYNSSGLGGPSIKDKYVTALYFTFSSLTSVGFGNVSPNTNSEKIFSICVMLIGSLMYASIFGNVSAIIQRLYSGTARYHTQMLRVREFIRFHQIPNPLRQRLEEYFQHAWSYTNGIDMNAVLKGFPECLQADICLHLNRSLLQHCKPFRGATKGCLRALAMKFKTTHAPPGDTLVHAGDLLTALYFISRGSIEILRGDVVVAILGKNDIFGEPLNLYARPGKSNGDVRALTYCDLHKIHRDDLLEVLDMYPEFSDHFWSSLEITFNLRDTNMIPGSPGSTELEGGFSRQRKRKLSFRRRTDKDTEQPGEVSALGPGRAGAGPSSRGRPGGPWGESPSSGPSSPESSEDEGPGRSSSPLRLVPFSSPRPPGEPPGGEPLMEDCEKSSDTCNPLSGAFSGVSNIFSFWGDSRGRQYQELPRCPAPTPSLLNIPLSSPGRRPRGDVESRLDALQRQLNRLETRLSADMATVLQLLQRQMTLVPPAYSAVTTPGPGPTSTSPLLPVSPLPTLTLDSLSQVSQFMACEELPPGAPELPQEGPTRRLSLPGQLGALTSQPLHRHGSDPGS
Chain of Nuclear receptor subfamily 1 group I member 2 (Homo sapiens) (O75469 whole entry, looked up): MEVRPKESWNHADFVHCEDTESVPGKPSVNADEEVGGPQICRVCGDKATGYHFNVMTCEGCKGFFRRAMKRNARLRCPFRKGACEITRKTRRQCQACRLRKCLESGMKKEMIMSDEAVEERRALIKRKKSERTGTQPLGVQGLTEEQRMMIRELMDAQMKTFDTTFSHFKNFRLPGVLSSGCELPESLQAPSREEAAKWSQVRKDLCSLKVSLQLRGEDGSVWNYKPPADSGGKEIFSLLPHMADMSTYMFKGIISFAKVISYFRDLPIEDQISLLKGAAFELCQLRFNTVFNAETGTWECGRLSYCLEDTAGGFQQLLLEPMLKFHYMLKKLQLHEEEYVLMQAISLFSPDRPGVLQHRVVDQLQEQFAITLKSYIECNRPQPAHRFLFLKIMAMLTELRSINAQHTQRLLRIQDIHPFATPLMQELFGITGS

CCOP(=S)(OCC)SCn1nnc2ccccc2c1=O
active: Potency [3] 68.6 µM | Potency [5] 6.86 µM | Potency [6] 12.6 µM | Potency [7] 35.6 µM | Potency [8] 5.64 µM | Potency [9] 0.252 µM | Potency [10] 35.6 µM | Potency [11] 0.356 µM | Potency [12] 35.6 µM | Potency [14] 1.59 µM
inactive: Potency [1] | Potency [2] | Potency [4] | Potency [13]

O=C1C(=O)c2cccc3cccc1c23
inactive: Potency [1] | Potency [15] | Potency [4] | Potency [16] | Potency [6] | Potency [7] | Potency [13] | Potency [14]
active: Potency [3] 21.7 µM | Potency [5] 54.4 µM | Potency [11] 39.9 µM | Potency [12] 8.93 µM

C(=NC1CCCCC1)=NC1CCCCC1
active: Potency [3] 13.8 µM | Potency [5] 61.5 µM and 54.5 µM
inactive: Potency [1] | Potency [2] | Potency [4] | Potency [6] | Potency [7] | Potency [8] | Potency [9] | Potency [12] | Potency [13] | Potency [14]

CC[C@H]1C[C@H]2[C@@H]3CCC4=CC(=O)CC[C@@H]4[C@H]3CC[C@]2(C)[C@H]1O
inactive: Potency [15] | Potency [2] | Potency [3] | Potency [4] | Potency [16] | Potency [6] | Potency [7] | Potency [8] | Potency [9] | Potency [10] | Potency [12] | Potency [13] | Potency [14]
active: Potency [5] 9.44 µM

Clc1cc(C(Cl)(Cl)Cl)cnc1Cl
active: Potency [3] 61.1 µM | Potency [5] 54.5 µM | Potency [12] 7.96 µM | Potency [14] 8.94 µM
inactive: Potency [1] | Potency [4] | Potency [6] | Potency [7] | Potency [8] | Potency [9] | Potency [10] | Potency [13]

CCCC(Cn1cncn1)c1ccc(Cl)cc1Cl (stereo not given)
active: Potency [5] 24.3 µM | Potency [10] 31.7 µM | Potency [11] 0.142 µM | Potency [17] 5.64 µM | Potency [12] 22.4 µM
inactive: Potency [1] | Potency [2] | Potency [4] | Potency [6] | Potency [7] | Potency [8] | Potency [9] | Potency [13] | Potency [14]

O=C(OC1CCCCC1)c1ccccc1C(=O)OC1CCCCC1
inactive: Potency [1] | Potency [2] | Potency [4] | Potency [6] | Potency [7] | Potency [8] | Potency [10]
active: Potency [5] 5.74 µM | Potency [11] 33.4 µM | Potency [17] 26.5 µM | Potency [12] 37.5 µM | Potency [14] 11.9 µM

CS/C(C)=N/OC(=O)N(C)SN(C)C(=O)O/N=C(\C)SC
inactive: Potency [1] | Potency [2] | Potency [4] | Potency [16] | Potency [14]
active: Potency [6] 1.42 µM | Potency [7] 5.03 µM | Potency [8] 0.71 µM | Potency [9] 31.7 µM | Potency [11] 71 µM | Potency [17] 79.6 µM

CN1C(=O)C(O)N=C(c2ccccc2)c2cc(Cl)ccc21 (stereo not given)
active: Potency [5] 28.3 µM
inactive: Potency [15] | Potency [2] | Potency [3] | Potency [4] | Potency [16] | max activation [18] -0.547% | Potency [6] | Potency [7] | Potency [8]

COc1c(C(C)(C)C)cc([N+](=O)[O-])c(C)c1[N+](=O)[O-]
inactive: Potency [15] | Potency [2] | Potency [3] | Potency [4] | Potency [16] | Potency [7] | Potency [9] | Potency [14]
active: Potency [5] 9.61 µM | Potency [11] 28.1 µM | Potency [12] 1.77 µM

COC(=O)c1cncn1C(C)c1ccccc1 (stereo not given)
inactive: Potency [15] | Potency [2] | Potency [3] | Potency [4] | Potency [16] | Potency [5] | Potency [6] | Potency [7] | Potency [8] | Potency [9] | Potency [12] | Potency [13]
active: Potency [11] 3.89 µM | Potency [17] 27.5 µM | Potency [14] 0.309 µM

c1ccc(CN2CCNCC2)cc1
inactive: Potency [15] | Potency [2] | Potency [3] | Potency [4] | Potency [16] | Potency [5] | Potency [7] | Potency [8] | Potency [9] | Potency [11] | Potency [17] | Potency [12] | Potency [13] | Potency [14]

O=S1OC[C@@H]2[C@H](CO1)[C@]1(Cl)C(Cl)=C(Cl)[C@@]2(Cl)C1(Cl)Cl (stereo not given in full)
inactive: Potency [2] | Potency [16] | Potency [14]
active: Potency [5] 30.6 µM | Potency [11] 7.96 µM | Potency [17] 39.9 µM | Potency [12] 35.6 µM

CCCN(CCC)c1c([N+](=O)[O-])cc(S(C)(=O)=O)cc1[N+](=O)[O-]
active: Potency [5] 2.43 µM | Potency [14] 20 µM
inactive: Potency [15] | Potency [2] | Potency [4] | Potency [7] | Potency [8] | Potency [12] | Potency [13]

O=S(=O)(Cl)c1ccccc1
inactive: Potency [15] | Potency [2] | Potency [3] | Potency [4] | Potency [16] | Potency [5] | Potency [7] | Potency [8] | Potency [9] | Potency [17] | Potency [12] | Potency [13] | Potency [14]
